What was measured:
Test in all cases: log2 ratio of Biotin-Ahx-Ub-VS probe labelling (fragment/DMSO); higher = less target engagement (more negative = stronger competition), active = hit call of the paper (q ≤ 0.05, log2 ratio ≤ -1)
Settings in all cases: compound concentration: 200 uM; treatment time: 3 h
ALG13 = target: T1, ALG13 (UniProt Q9NP73)
T1 sequence (whole entry): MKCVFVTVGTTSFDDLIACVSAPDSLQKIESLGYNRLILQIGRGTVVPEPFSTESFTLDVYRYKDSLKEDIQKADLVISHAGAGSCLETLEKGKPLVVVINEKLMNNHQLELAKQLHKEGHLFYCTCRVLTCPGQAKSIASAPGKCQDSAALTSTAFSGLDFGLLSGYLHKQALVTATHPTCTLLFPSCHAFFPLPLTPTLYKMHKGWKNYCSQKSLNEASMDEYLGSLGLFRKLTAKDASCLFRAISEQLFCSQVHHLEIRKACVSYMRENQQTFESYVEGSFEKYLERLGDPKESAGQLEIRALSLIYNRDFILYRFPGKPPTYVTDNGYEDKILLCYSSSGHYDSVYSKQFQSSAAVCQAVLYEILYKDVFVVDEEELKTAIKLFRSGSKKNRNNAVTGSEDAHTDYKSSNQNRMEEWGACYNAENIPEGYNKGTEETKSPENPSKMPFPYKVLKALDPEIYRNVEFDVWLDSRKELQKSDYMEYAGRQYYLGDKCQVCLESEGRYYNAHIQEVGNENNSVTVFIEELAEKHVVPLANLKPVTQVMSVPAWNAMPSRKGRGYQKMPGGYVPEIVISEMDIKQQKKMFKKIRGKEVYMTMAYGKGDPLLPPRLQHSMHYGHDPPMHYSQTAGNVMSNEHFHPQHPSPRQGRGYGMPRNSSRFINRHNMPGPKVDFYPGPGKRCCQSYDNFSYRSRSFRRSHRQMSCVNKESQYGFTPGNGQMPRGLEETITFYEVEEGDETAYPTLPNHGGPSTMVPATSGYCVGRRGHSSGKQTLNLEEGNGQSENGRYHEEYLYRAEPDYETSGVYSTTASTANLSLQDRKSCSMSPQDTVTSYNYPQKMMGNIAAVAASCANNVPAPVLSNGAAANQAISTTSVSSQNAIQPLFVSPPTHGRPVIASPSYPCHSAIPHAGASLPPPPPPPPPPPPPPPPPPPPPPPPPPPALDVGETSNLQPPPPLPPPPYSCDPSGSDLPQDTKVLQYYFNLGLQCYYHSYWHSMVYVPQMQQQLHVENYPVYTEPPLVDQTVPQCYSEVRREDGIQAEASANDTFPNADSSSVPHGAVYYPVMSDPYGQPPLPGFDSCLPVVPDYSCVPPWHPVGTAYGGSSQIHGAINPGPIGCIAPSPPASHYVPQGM
How it was run: (§1)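 Global-median-normalised Spectronaut label-free quantities were compared by unpaired t-test, and values are average log2 ratios of fragment over vehicle. Only proteins with ≥2 unique peptides were used. HEK293T lysate (495 µg per sample) was treated in triplicate with fragment at 200 µM or vehicle for 3 h and then with Biotin-Ahx-Ub-VS at 0.5 µM final for 1 h. Labelled DUBs were then NeutrAvidin-enriched, digested with LysC and trypsin, and run by diaPASEF LC-MS/MS.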

ATXN3 = ATXN3 (UniProt P54252)
How it was run: as §1

BAP1 = target: T2, BAP1 (UniProt Q92560)
T2 sequence (whole entry): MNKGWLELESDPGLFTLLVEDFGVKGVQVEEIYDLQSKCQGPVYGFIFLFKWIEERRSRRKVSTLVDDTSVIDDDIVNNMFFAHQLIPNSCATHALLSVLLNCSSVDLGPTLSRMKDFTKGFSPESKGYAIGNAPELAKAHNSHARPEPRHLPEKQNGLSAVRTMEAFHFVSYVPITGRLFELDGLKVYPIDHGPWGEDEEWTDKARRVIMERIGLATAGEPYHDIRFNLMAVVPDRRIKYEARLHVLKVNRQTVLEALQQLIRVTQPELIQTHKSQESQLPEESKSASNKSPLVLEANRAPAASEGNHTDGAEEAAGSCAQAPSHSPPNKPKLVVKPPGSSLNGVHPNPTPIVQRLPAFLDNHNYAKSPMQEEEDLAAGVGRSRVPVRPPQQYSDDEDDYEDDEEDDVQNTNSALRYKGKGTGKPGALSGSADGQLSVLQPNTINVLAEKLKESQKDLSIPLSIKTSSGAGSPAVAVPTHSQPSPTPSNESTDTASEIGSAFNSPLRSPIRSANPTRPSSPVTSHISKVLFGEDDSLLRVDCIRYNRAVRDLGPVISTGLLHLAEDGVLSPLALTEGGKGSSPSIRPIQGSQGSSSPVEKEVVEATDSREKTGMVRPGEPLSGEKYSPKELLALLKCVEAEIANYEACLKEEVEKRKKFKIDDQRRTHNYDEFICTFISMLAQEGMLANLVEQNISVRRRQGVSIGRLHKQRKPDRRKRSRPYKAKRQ
How it was run: as §1

EIF3F = EIF3F (UniProt O00303)
How it was run: as §1

EIF3H = EIF3H (UniProt O15372)
How it was run: as §1

FAM105A = target: T3, FAM105A (UniProt Q9NUU6)
T3 sequence (whole entry): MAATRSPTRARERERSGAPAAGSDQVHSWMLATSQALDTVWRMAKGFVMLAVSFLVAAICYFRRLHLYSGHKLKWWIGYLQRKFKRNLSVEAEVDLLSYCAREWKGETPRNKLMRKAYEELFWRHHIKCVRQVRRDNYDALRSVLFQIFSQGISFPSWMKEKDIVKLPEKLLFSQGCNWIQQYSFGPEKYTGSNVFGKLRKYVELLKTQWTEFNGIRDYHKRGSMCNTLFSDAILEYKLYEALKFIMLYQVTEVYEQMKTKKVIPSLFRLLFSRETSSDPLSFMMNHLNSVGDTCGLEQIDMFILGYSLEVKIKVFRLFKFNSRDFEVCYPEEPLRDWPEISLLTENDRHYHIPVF
How it was run: as §1

OTUB1 = OTUB1 (UniProt Q96FW1)
How it was run: as §1

OTUD4 = target: T4, OTUD4 (UniProt Q01804)
T4 sequence (whole entry): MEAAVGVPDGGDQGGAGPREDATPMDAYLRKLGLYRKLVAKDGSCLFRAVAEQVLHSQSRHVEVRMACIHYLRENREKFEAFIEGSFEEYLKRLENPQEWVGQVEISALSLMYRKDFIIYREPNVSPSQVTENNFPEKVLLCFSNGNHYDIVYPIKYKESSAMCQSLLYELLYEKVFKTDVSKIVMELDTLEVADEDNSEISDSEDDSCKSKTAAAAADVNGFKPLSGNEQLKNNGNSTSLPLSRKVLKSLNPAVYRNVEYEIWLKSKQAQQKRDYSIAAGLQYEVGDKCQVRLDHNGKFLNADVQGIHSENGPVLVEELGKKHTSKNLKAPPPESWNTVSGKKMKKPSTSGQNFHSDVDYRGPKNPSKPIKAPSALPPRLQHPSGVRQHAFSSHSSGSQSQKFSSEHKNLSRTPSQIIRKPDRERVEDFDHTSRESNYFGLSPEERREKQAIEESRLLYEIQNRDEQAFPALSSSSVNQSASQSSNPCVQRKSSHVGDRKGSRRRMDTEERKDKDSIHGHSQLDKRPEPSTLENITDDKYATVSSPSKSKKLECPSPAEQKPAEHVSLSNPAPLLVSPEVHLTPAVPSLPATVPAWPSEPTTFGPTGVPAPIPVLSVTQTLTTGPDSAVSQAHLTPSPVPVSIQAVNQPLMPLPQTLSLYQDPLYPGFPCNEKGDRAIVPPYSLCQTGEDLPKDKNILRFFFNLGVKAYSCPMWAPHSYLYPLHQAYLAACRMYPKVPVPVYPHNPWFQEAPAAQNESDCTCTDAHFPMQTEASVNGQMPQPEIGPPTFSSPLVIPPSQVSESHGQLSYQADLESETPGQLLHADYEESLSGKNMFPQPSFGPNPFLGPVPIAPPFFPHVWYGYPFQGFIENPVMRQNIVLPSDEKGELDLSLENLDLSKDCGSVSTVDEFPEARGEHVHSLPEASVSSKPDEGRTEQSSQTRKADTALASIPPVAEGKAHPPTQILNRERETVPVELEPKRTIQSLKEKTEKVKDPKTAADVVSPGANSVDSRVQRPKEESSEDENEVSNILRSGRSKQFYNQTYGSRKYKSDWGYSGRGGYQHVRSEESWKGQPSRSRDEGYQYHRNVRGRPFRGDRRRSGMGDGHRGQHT
How it was run: as §1

OTUD5 = target: T5, OTUD5 (UniProt Q96G74)
T5 sequence (whole entry): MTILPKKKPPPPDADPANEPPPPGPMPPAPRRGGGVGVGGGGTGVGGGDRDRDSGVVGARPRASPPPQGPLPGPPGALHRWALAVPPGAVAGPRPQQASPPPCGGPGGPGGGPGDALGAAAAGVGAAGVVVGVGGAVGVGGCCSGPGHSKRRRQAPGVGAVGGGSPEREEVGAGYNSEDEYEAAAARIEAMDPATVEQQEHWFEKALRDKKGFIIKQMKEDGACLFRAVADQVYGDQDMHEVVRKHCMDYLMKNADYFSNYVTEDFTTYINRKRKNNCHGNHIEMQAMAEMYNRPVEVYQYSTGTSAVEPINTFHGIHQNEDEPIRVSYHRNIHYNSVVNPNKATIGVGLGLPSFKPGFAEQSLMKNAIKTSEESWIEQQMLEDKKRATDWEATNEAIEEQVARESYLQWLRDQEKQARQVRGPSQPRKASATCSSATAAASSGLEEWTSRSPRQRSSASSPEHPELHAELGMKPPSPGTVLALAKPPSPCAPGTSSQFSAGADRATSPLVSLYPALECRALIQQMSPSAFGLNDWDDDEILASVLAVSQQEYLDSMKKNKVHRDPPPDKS
How it was run: as §1

Measured: log2 ratio of Biotin-Ahx-Ub-VS probe labelling

ATXN3, sequence (P54252 whole entry): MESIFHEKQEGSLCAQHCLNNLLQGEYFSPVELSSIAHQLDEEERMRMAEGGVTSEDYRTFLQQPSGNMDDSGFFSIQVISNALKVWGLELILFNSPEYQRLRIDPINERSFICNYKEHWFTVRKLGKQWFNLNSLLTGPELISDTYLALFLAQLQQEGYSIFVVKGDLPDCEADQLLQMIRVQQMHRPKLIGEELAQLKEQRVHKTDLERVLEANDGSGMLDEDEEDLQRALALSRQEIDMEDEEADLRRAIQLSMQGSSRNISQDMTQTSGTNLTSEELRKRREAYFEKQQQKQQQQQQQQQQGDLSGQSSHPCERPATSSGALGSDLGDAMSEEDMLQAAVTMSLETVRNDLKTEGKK
EIF3H, sequence (O15372 whole entry): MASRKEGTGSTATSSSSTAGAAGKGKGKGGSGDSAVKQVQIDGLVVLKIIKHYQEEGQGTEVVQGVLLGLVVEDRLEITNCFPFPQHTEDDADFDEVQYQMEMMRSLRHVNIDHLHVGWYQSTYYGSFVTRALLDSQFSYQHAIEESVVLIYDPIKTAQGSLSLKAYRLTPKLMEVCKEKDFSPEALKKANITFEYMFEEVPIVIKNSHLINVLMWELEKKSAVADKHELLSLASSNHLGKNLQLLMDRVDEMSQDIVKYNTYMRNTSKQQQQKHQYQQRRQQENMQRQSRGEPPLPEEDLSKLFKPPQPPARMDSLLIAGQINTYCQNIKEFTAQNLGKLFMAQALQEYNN
OTUB1, sequence (Q96FW1 whole entry): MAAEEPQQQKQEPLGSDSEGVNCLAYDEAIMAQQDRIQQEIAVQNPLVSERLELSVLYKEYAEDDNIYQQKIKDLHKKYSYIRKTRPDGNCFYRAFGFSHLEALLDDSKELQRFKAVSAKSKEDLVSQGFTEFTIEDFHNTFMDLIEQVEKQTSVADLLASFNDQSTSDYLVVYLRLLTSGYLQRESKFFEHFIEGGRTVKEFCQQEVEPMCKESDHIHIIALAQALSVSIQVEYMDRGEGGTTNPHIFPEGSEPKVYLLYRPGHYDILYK
EIF3F, sequence (O00303 whole entry): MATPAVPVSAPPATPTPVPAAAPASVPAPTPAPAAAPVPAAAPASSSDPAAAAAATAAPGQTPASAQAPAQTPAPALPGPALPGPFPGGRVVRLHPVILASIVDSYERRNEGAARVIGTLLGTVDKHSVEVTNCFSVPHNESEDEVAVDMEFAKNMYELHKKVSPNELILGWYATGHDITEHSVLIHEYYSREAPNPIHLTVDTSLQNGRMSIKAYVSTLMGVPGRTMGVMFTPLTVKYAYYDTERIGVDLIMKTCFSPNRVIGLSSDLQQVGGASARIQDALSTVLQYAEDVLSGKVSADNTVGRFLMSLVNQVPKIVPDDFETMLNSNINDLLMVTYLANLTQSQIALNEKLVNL

Cc1cccc(N2CCC(NC(=O)CCl)C2=O)c1 (centres undefined)
active: BAP1 -4.17
inactive: ALG13 -0.354 | ATXN3 -0.569 | EIF3F -0.331 | EIF3H 0.306 | FAM105A 0.111 | OTUB1 -0.325 | OTUD4 -0.412 | OTUD5 -0.338
